In test [1] the target is Thyrotropin receptor (Homo sapiens) (UniProt P16473). Briefly: qHTS Assay for Antagonists of the Thyroid Stimulating Hormone Receptor (AID 488980). Further: series mostly up to about 58 µM; 0% is about no effect. In short, it runs like this:
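TSHR-transfected HEK293 cells (2000/well) in HEPES-buffered HBSS with 70 uM RO 20-1724 were stimulated with 4 nM TSH (EC80, final) in the presence of compound. cAMP was measured by HTRF competition after lysis and 30 min at RT.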

In test [2] the target is D(1A) dopamine receptor (Homo sapiens) (UniProt P21728). Briefly: HTS Assay for Allosteric Agonists of the Human D1 Dopamine Receptor: Primary Screen for Agonists (AID 488981). Further: 0% is about no effect. The gist of the method:
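Calcium flux in an inducible, force-coupled HEK293 Trex D1 line (overnight at 30 C): agonist mode is the 180 s kinetic read after compound; potentiator mode is the following 180 s read after dopamine at EC20.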

Test [3] shares this target. Kind of test: HTS Assay for Allosteric Agonists of the Human D1 Dopamine Receptor: Primary Screen for Antagonists (AID 488983).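 Further: calcium flux response to an EC80 dopamine challenge measured with no-wash dye; nearly all actives have a fitted effect of over 65% in size.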 Further: potency means the concentration at half of the fitted maximal effect. The gist of the method:
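In this primary screen, compounds are applied to calcium-dye-loaded HEK293 T-REx cells with force-coupled D1 expression induced overnight at 30 C. An EC80 of dopamine follows the 180 s compound phase, and calcium is monitored for a further 180 s.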

Test [4] deals with ATP-dependent 6-phosphofructokinase (Trypanosoma brucei brucei) (UniProt O15648). Briefly: qHTS Assay to Find Inhibitors of T. brucei phosphofructokinase: hit validation (AID 492961).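 Further: luminescence reports ADP formed as PFK phosphorylates fructose-6-phosphate with ATP; series mostly up to about 51 µM; on the % scale 0 is the no-effect control and ±100 the full control effect.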 The gist of the method:
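Measures ADP output of PFK (1.25 nM) at 0.1 mM ATP, 0.5 mM F6P, pH 8.0 TEA buffer with 5 mM MgCl2. No-enzyme wells define full inhibition; uninhibited enzyme wells define zero.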

The nature of test [5]: Validation screen for small molecules that induce genotoxicity in human embryonic kidney (HEK293T) cells expressing luciferase-tagged ELG1 (AID 493106). Further: 0% is about no effect. In short, it runs like this:
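In this validation screen, increased ELG1-luciferase signal flags compounds causing genetic stress. HEK293T reporter cells are treated 16 hr (37 °C, 5% CO2), developed with ONE-Glo for 30 min at room temperature, and imaged on a CCD-based reader.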

Test [6] deals with ATPase family AAA domain-containing protein 5 (Homo sapiens) (UniProt Q96QE3). Briefly: Validation screen for small molecules that inhibit ELG1-dependent DNA repair in human embryonic kidney (HEK293T) cells expressing luciferase-tagged ELG1 (AID 493107).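 Further: cells co-treated with the DNA-damaging agent 5-fluorouridine alongside compound; series mostly up to about 46 µM; on the % scale 0 is the no-effect control and ±100 the full control effect; inhibitors lower the ELG1-luciferase luminescence signal; nearly all actives have a fitted effect of over 70% in size.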 The gist of the method:
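Compounds reducing 5-fluorouridine-driven ELG1-luciferase signal in HEK293T cells were scored; exposure lasted 16 hr at 37 °C with luminescence detected via ONE-Glo.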

Test [7] concerns the target Thyrotropin-releasing hormone receptor (Homo sapiens) (UniProt P34981). Briefly: qHTS for Small Molecule Agonists and Allosteric Enhancers of Human TRH Receptor: Validation Screen for Agonists (AID 493127;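 active means calcium activation more than 3 SD above the typical response in the agonist read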;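 further: intracellular calcium rise by fluo-8 fluorescence before TRH EC20 addition; 0% is about no effect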). Particulars: TRH receptor agonist cell assay; at 2 µM; stronger effect = higher value. The gist of the method: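 Kinetic fluorescence assay of agonist-induced calcium release: overnight-plated TRHR cells, room-temperature fluo-8 loading, baseline then compound addition with per-second reads.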
(In general: In qHTS, concentration-response curves come from the screen itself.)

A short description of test [8]: Nrf2 qHTS screen for inhibitors: Validation (AID 493153; active means well fitted inhibition curve with a large enough effect in the main read-out, with a control signal flat, not every such curve was filed as active). Particulars: Potency: luciferase luminescence; viability change: measured here: cytotoxicity max response. The gist of the method:
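In this counterscreened reporter format, each well gives two signals: CellTiter-Fluor fluorescence for cytotoxicity and ARE-luciferase luminescence for Nrf2 function. A549 ARE_Fluc cells in 5% FBS OPTI-MEM were exposed to compound titrations for 18-24 h.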

Test [9] can be described thus: qHTS for Inhibitors of Cell Surface uPA Generation: Validation Assay (AID 493164).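 Further: RAW 264.7 macrophage cells exposed to compound for 18 h; 0% is about no effect.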 In short, it runs like this:
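Compounds are titrated over seven points (2.45 nM–38.3 uM final) onto pre-plated RAW 264.7 cells and incubated for 18 h. Retained intracellular ATP, measured with ATP-Lite, indicates blocked lethal factor entry.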

For test [10], the target named is Galactokinase (Homo sapiens) (UniProt P51570). Briefly: qHTS Validation Assay for Inhibitors of Human Galactokinase (GALK) (AID 493189). Further: 0% is about no effect. The gist of the method:
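GALK (5 nM) with 35 uM ATP and 100 uM galactose in HEPES pH 8.0 with MgCl2, NaCl, DTT and BSA. Reaction ran 1 h at room temperature. Residual ATP read by Kinase-Glo Plus luminescence.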

Test [11] in a line: Validation screen for small molecules that induce DNA re-replication in SW480 colon adenocarcinoma cells (AID 504364). Further: 0% is about no effect. The gist of the method:
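Hoechst-stained SW480 nuclei, imaged at 405 nm excitation after 48 hr compound exposure, were counted for elevated DNA content as the re-replication signal.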

The target of test [12] is Peptidyl-prolyl cis-trans isomerase NIMA-interacting 1 (Homo sapiens) (UniProt Q13526). Briefly: qHTS Validation Assay to Find Inhibitors of Pin1 (AID 504536; active means well fitted inhibition curve with a large enough effect in the polarisation, with a control signal flat, not every such curve was filed as active; the % refers to the polarisation;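 further: 0% = full Pin1 enzyme wells and -100% = no-enzyme wells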). In short, it runs like this: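 Fluorescence polarization competition: compounds (titration) displace HiFluor-488-labeled Pin1-1b peptide from Pin1 (0.3 uM final) in pH 7.5 HEPES buffer with DTT, 10 min at room temperature; %Activity normalized to no-enzyme wells, curves fitted.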

The target of test [13] is Phosphoglycerate kinase, glycosomal (Trypanosoma brucei brucei) (UniProt P07378). Briefly: qHTS Validation Assay to Find Inhibitors of Phosphoglycerate Kinase (AID 504547).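 Further: control wells lack PGK and mark full inhibition.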 In short, it runs like this: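 Luminescence end-point (Kinase-Glo Plus, 10 min) after a 60 min room-temperature coupled reaction. GAPDH at 100nM final supplies 1,3-BPG to PGK. Buffer: 100mM TEA pH 7.6, 5mM MgCl2, 0.01% Tween-20. Wells lacking PGK served as controls.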

The target in test [14] is phosphoglycerate mutase (Leishmania major) (UniProt Q4Q090). Kind of test: qHTS Validation Assay to Find Inhibitors of Phosphoglycerate Mutase (AID 504548). Further: series mostly up to about 58 µM; on the % scale 0 is the no-effect control and ±100 the full control effect. In short, it runs like this:
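Luminescent end-point read-out via Kinase-GloPlus after a 10-minute development. Reaction: 1.25nM Leishmania major PGAM with substrate and compound, 45 minutes at room temperature in TEA buffer (pH 7.6) with MgCl2 and Tween-20.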

For test [15], the target named is Ubiquitin carboxyl-terminal hydrolase 1 (Homo sapiens) (UniProt O94782). Briefly: Inhibitors of USP1/UAF1: Pilot qHTS (AID 504865).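 Further: rhodamine fluorescence freed from ubiquitin-rhodamine substrate followed over time; top concentration of the series differs between compounds; on the % scale 0 is the no-effect control and ±100 the full control effect; nearly all actives have a fitted effect of over 35% in size.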 In short, it runs like this: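 USP1/UAF1 complex at 1 nM preincubated 15 min at room temperature with compound, then Ub-Rho substrate added at 150 nM final. Fluorescence (480/540 nm) read kinetically in 50 mM HEPES pH 7.8, 0.5 mM EDTA, 1 mM TCEP, 0.1 mg/ml BSA, 0.01% Tween-20.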

Test [16] is described as follows: qHTS for Inhibitors of ATXN expression: Validation of Cytotoxic Assay (AID 588349). Further: potency means the concentration at half of the fitted maximal effect. In short, it runs like this:
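Toxicity of test compounds toward HEK293 cells is scored from cellular ATP content measured by CellTiter Glo. Cells receive titrated doses and incubate 72 hr at 37 degrees C beforehand.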

Test [17] is described as follows: qHTS for Inhibitors of ATXN expression: Validation (AID 588378). Further: nearly all actives have a fitted effect of over 75% in size. Further: potency means the concentration at half of the fitted maximal effect. The gist of the method: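 HEK293 cells carrying ATXN2-firefly luciferase reporter, treated with compound 24 h at 37 °C. Viability read first by CellTiter-Fluor (405/525 nm), then reporter expression by Bright-Glo luminescence; controls were a known ATXN2 expression inhibitor and a luciferase inhibitor.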

Results filed as inconclusive are left out. Calls of active or inactive are those of the source. Unless noted, the call rests on the fitted dose curve; in most records, active means well fitted curve in the direction sought with a large enough effect; inconclusive means small, poorly fitted or top-dose-only effect, or another doubt; inactive means no such curve, though single readings can be large; an effect the other way counts as inactive or inconclusive.

Chain of ATP-dependent 6-phosphofructokinase (Trypanosoma brucei brucei) (O15648 whole entry, looked up): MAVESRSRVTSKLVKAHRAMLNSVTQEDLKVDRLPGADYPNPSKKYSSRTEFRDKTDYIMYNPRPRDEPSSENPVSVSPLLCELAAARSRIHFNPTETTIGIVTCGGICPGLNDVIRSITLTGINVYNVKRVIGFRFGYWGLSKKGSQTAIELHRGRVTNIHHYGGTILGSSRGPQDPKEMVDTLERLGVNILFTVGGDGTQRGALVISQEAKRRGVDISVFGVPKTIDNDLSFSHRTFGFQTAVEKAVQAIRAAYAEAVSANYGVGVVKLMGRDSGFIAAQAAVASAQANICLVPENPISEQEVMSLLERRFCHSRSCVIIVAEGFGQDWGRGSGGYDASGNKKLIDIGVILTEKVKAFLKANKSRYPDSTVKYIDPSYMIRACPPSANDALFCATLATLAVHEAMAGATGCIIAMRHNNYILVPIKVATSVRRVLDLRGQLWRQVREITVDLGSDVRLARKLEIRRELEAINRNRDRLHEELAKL
Chain of Phosphoglycerate kinase, glycosomal (Trypanosoma brucei brucei) (P07378 whole entry, looked up): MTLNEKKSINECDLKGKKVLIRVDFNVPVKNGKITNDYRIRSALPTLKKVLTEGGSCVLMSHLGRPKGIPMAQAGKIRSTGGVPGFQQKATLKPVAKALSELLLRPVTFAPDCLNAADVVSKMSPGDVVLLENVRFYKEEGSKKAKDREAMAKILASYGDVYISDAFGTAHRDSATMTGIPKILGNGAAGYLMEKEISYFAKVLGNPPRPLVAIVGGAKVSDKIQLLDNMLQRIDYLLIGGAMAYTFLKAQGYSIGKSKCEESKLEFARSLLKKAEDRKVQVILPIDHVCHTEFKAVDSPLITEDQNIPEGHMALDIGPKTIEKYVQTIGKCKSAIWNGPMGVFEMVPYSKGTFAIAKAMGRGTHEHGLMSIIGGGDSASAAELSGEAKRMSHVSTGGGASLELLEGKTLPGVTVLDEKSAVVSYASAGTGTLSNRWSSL
Chain of D(1A) dopamine receptor (Homo sapiens) (P21728 whole entry, looked up): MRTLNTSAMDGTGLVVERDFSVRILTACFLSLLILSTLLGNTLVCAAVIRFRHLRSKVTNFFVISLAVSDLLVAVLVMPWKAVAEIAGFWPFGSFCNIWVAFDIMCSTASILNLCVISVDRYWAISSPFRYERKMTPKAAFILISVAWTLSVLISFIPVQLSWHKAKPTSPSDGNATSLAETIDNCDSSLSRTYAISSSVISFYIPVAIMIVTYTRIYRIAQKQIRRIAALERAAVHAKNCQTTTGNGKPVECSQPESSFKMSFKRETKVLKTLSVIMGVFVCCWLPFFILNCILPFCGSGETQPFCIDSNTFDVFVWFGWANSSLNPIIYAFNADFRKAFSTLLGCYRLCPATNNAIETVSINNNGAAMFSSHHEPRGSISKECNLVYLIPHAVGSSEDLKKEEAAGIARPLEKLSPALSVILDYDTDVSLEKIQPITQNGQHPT
Chain of ATPase family AAA domain-containing protein 5 (Homo sapiens) (Q96QE3 whole entry, looked up, the tested form may be a part): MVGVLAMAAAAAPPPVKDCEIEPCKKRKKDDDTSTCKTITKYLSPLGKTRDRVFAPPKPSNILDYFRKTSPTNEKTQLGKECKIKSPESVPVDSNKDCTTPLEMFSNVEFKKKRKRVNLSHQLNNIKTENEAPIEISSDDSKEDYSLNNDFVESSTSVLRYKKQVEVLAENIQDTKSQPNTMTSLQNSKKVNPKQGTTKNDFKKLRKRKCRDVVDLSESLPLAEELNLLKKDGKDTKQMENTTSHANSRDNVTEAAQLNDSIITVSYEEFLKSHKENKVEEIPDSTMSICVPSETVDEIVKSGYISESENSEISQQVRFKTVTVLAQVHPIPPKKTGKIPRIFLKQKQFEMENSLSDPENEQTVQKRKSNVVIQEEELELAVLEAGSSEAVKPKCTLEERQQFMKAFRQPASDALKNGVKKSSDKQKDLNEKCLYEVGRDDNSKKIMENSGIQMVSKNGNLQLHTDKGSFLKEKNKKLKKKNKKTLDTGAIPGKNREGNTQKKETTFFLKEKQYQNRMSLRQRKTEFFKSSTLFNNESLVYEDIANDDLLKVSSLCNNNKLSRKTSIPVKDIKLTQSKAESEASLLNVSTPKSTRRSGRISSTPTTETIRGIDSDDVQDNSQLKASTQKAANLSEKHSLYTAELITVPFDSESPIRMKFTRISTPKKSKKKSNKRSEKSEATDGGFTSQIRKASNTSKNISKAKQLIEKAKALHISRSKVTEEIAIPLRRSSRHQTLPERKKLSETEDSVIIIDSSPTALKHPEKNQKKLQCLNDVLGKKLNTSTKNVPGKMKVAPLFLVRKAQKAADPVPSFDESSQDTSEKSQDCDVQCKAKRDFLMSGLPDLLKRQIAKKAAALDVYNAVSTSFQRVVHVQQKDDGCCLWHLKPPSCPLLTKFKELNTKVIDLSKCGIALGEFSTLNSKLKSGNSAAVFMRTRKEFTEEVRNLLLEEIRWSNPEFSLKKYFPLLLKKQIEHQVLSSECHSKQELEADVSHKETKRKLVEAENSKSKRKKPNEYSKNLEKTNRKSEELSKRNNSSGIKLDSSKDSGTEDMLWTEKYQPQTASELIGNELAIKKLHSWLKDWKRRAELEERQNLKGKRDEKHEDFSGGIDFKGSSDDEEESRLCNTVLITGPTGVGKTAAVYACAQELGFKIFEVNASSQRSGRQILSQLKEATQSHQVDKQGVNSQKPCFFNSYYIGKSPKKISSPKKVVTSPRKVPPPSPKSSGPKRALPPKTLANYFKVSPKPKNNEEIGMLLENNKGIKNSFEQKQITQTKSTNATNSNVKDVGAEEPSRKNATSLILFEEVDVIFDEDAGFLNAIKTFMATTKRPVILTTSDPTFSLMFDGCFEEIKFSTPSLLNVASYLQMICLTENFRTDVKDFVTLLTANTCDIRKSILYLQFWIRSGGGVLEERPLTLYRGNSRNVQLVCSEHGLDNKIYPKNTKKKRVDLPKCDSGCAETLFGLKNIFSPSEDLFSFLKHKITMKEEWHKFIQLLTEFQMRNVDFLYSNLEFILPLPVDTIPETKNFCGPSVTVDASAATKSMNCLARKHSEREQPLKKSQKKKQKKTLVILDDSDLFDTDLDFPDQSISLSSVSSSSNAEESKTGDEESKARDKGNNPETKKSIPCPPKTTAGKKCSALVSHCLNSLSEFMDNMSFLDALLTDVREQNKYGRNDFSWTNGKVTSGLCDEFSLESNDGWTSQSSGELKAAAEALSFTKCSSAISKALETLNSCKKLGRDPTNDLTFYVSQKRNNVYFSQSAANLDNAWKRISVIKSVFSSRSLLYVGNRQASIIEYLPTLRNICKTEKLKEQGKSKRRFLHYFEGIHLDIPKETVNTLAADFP
Chain of Thyrotropin-releasing hormone receptor (Homo sapiens) (P34981 whole entry, looked up): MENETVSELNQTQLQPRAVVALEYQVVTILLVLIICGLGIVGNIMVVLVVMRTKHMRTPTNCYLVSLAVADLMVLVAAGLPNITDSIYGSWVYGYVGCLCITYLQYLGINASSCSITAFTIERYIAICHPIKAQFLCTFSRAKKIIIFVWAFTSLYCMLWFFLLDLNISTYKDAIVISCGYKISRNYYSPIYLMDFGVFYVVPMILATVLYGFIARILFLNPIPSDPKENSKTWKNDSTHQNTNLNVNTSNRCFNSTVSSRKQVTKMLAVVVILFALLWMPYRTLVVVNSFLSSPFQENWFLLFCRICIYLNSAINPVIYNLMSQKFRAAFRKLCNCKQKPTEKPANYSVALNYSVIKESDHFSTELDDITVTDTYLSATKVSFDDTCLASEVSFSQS
Chain of Peptidyl-prolyl cis-trans isomerase NIMA-interacting 1 (Homo sapiens) (Q13526 whole entry, looked up): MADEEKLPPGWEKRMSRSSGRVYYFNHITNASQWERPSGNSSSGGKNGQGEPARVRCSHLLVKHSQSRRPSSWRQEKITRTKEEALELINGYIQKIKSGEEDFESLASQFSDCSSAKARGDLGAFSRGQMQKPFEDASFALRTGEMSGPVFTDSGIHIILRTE
Chain of Thyrotropin receptor (Homo sapiens) (P16473 whole entry, looked up): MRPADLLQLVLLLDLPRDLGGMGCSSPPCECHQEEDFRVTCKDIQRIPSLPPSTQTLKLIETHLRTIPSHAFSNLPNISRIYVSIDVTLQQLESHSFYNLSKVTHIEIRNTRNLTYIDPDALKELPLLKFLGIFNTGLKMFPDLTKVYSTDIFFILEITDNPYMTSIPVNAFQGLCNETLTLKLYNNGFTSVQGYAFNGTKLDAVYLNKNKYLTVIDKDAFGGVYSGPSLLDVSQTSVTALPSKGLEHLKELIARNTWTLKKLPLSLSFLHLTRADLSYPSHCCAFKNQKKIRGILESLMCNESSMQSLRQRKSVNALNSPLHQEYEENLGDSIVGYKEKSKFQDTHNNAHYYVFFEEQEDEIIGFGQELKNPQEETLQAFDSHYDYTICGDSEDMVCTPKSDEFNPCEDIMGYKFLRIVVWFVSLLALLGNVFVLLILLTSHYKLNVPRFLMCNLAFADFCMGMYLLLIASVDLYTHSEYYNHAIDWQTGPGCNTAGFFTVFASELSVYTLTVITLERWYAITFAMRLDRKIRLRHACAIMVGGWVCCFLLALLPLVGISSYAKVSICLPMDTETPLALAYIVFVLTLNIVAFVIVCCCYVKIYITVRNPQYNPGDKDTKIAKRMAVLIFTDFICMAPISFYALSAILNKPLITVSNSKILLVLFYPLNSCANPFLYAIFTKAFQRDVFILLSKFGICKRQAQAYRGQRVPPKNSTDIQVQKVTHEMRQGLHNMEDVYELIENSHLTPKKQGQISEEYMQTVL
Chain of Galactokinase (Homo sapiens) (P51570 whole entry, looked up): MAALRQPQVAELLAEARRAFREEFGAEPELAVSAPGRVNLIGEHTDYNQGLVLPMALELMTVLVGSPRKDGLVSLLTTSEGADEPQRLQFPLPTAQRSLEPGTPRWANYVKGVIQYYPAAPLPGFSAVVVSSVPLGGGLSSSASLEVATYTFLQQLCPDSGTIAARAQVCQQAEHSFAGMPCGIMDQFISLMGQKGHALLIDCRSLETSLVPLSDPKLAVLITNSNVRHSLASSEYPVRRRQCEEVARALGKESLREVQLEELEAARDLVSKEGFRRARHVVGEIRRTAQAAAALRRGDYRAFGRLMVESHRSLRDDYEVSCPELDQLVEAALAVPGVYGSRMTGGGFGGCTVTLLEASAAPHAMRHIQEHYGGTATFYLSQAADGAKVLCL

On to `C#CCN(C)Cc1ccccc1`, for which the molecule was classed as inactive in test [1], in test [6], in test [9], in test [10], in test [11] and in test [12]. In addition, the result in test [13] and in test [14] was inactive. The Potency entry in test [2], in test [3], in test [4], in test [5], in test [8] and in test [15] was “inactive” each time. Further, the Potency result in test [16] and in test [17] was “inactive” each time. For the same molecule, the activation in test [7] was 0.562% (inactive). In [8], the viability change was 1.01%.
For the molecule `CC(CN(C)C)CN1c2ccccc2CCc2ccccc21` (stereo unspecified), the outcome in test [1], in test [6], in test [9], in test [10], in test [11] and in test [12] was inactive. Besides, the result in [13] and in test [14] was inactive. The Potency entry in test [2], in test [5] and in test [15] was “inactive” in each case. Further, in test [7], the activation was 6.88% (inactive).
Take `OCCN1CCN(CCCN2c3ccccc3Sc3ccc(Cl)cc32)CC1`: the molecule was called inactive in test [1], in test [6], in test [9], in test [10], in [12] and in test [13]. In test [14], the molecule was called inactive. For the same molecule, in [3], the Potency is 794 nM (active). Besides, the Potency entry in [4], in test [5], in test [8] and in test [15] was “inactive” in each case. In [7], the activation was 0.75% (inactive). In addition, in test [8], the viability change was -4.58%.
With `CC[C@H]1CN2CCc3cc(OC)c(OC)cc3[C@@H]2C[C@@H]1C[C@H]1NCCc2cc(OC)c(OC)cc21`, the Potency result in [2] and in test [3] was “inactive” throughout. In addition, the outcome in [9], in [10], in test [12], in [13] and in test [14] was inactive.
With `Cc1cc(CC(=O)O)n(C)c1C(=O)c1ccc(Cl)cc1`, the Potency entry in test [4] and in [15] was “inactive” in each case.
With `CNCCC(Oc1ccc(C(F)(F)F)cc1)c1ccccc1` (stereo unspecified), the molecule was called inactive in test [1], in test [6], in [9], in test [10], in test [11] and in test [12]. Also, the molecule was classed as inactive in test [13] and in test [14]. Further, the Potency entry in test [5], in test [8] and in test [15] was “inactive” in each case. In addition, in test [7], the activation is 22.8% (inactive). Besides, the viability change in test [8] was determined as 3.02%.
Regarding `O=C1OC(OC(=O)c2cccnc2Nc2cccc(C(F)(F)F)c2)c2ccccc21` (stereo unspecified), the Potency entry in test [4] is “inactive”.
As for `O=S(=O)(O)NC1CCCCC1`, the Potency entry in test [4] and in test [15] was “inactive” throughout.
Regarding `O=C(O)c1ccccc1O`, the Potency result in test [4] and in test [15] was “inactive” in each case.
Turning to `Nc1ccc(S(=O)(=O)NC(=O)c2ccccc2)cc1`, the Potency result in test [4] was “inactive”.
For the molecule `O=C(O)c1ccccc1-c1ccc(C(F)(F)F)cc1`, the Potency result in test [4] and in test [15] was “inactive” each time.
For the molecule `[Cl][In]([Cl])[Cl]`, the Potency entry in [4] was “inactive”.
Turning to `CC(O)COc1ccccc1` (stereo unspecified), the Potency entry in test [4] and in test [15] was “inactive” throughout.
For `C[C@H](N)[C@H](O)c1cccc(O)c1`, the Potency result in test [4] and in test [15] was “inactive” throughout.
As to `O=c1[nH]c(=O)c2[nH]c(=O)[nH]c2[nH]1`, the Potency result in test [4] and in test [15] was “inactive” in each case.
Take `CSc1ccc2c(c1)C(N1CCN(C)CC1)Cc1ccccc1S2` (stereo unspecified): the Potency result in test [2], in test [4], in test [5] and in [8] was “inactive” throughout. For the same molecule, the Potency in test [3] was 316 nM (active); in test [16], 31.6 µM (active); in [17], 14.1 µM (active). Further, in test [7], the activation was 5.38% (inactive). Moreover, the viability change in [8] was -13.4%. Also, the result in test [9], in [10], in test [11], in [12], in test [13] and in [14] was inactive.

Values taken from PubChem BioAssay (NCATS).
